# Laboratory results published in PubChem BioAssay AID1159580 (chemical genetic matrix, 2015).
# Among all 5,500 compounds or so, about 2,000 (36%) were called active. About 18% were inconclusive and are not listed. The list shows a part of the results. Unmarked numbers belong to inactive results. Rule as the data show it: active = normalized growth mostly below about 0.91 (no sharp cut-off); inconclusive = no clear call, values can overlap the other calls; inactive = mostly above about 0.92.
# Assay: chemical genetic growth profiling, strain panel (AID 1159580);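 also: tested at 20 µM; growth read once vehicle control cultures reached saturation at 30 °C; 1 = growth at the plate median or of vehicle wells; lower values mean less growth of the strain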
# Details: growth OD
smiles,measurement,setting,value
Cc1cc(CC(=O)O)n(C)c1C(=O)c1ccc(Cl)cc1,normalized growth,"S. cerevisiae deletion strains, locus YJR075W, strain HOC1, hits give low values",1
same,normalized growth,"S. cerevisiae deletion strains, locus YKL009W, strain mrt4, hits give low values",0.962
same,normalized growth,"S. cerevisiae deletion strains, locus YKL068W, hits give low values",1
same,normalized growth,"S. cerevisiae deletion strains, locus YKL085W, strain MDH1 (second series), hits give low values",0.994
same,normalized growth,"S. cerevisiae deletion strains, locus YKL085W, strain MDH1, hits give low values",0.994
same,normalized growth,"S. cerevisiae deletion strains, locus YKL160W, strain elf1, hits give low values",1.05
same,normalized growth,"S. cerevisiae deletion strains, locus YKL190W, strain CNB1, hits give low values",1.01
same,normalized growth,"S. cerevisiae deletion strains, locus YKR001C, strain vps1, hits give low values",1.03
same,normalized growth,"S. cerevisiae deletion strains, locus YKR026C, strain gcn3, hits give low values",1.03
same,normalized growth,"S. cerevisiae deletion strains, locus YKR091W, strain srl3, hits give low values",1.02
same,normalized growth,"S. cerevisiae deletion strains, locus YLL001W, strain dnm1, hits give low values",1
same,normalized growth,"S. cerevisiae deletion strains, locus YLL026W, hits give low values",1.05
same,normalized growth,"S. cerevisiae deletion strains, locus YLL041C, strain sdh2, hits give low values",1.02
same,normalized growth,"S. cerevisiae deletion strains, locus YLR027C, strain aat2, hits give low values",1.03
same,normalized growth,"S. cerevisiae deletion strains, locus YLR039C, strain RIC1, hits give low values",1
same,normalized growth,"S. cerevisiae deletion strains, locus YLR058C, strain SHM2, hits give low values",0.996
same,normalized growth,"S. cerevisiae deletion strains, locus YLR102C, strain apc9, hits give low values",1.01
same,normalized growth,"S. cerevisiae deletion strains, locus YLR113W, strain HOG1, hits give low values",1.01
same,normalized growth,"S. cerevisiae deletion strains, locus YLR221C, strain rsa3, hits give low values",1.01
same,normalized growth,"S. cerevisiae deletion strains, locus YLR258W, strain gsy2, hits give low values",1.04
same,normalized growth,"S. cerevisiae deletion strains, locus YLR262C, strain YPT6 (second series), hits give low values",1.01
same,normalized growth,"S. cerevisiae deletion strains, locus YLR262C, strain YPT6, hits give low values",1.01
same,normalized growth,"S. cerevisiae deletion strains, locus YLR268W, strain sec22, hits give low values",0.997
same,normalized growth,"S. cerevisiae deletion strains, locus YLR320W, strain mms22, hits give low values",0.994
same,normalized growth,"S. cerevisiae deletion strains, locus YLR330W, strain CHS5, hits give low values",0.992
same,normalized growth,"S. cerevisiae deletion strains, locus YLR342W, strain FKS1 (second series), hits give low values",0.937
same,normalized growth,"S. cerevisiae deletion strains, locus YLR342W, strain FKS1, hits give low values",1.01
same,normalized growth,"S. cerevisiae deletion strains, locus YLR357W, strain rsc2, hits give low values",0.995
same,normalized growth,"S. cerevisiae deletion strains, locus YLR370C, strain arc18, hits give low values",1.04
same,normalized growth,"S. cerevisiae deletion strains, locus YLR371W, strain rom2, hits give low values",1.02
same,normalized growth,"S. cerevisiae deletion strains, locus YLR384C, strain iki3, hits give low values",1.04
same,normalized growth,"S. cerevisiae deletion strains, locus YLR418C, strain cdc73, hits give low values",0.99
same,normalized growth,"S. cerevisiae deletion strains, locus YML016C, strain PPZ1, hits give low values",0.994
same,normalized growth,"S. cerevisiae deletion strains, locus YML032C, strain rad52, hits give low values",1.02
same,normalized growth,"S. cerevisiae deletion strains, locus YML120C, strain ndi1, hits give low values",1.02
same,normalized growth,"S. cerevisiae deletion strains, locus YML124C, strain tub3, hits give low values",1.01
same,normalized growth,"S. cerevisiae deletion strains, locus YMR058W, strain fet3, hits give low values",1.03
same,normalized growth,"S. cerevisiae deletion strains, locus YMR078C, strain ctf18, hits give low values",1.01
same,normalized growth,"S. cerevisiae deletion strains, locus YMR125W, strain sto1, hits give low values",1.03
same,normalized growth,"S. cerevisiae deletion strains, locus YMR129W, hits give low values",1.02
same,normalized growth,"S. cerevisiae deletion strains, locus YMR205C, strain PFK2, hits give low values",1.02
same,normalized growth,"S. cerevisiae deletion strains, locus YMR223W, strain ubp8, hits give low values",0.994
same,normalized growth,"S. cerevisiae deletion strains, locus YMR231W, strain pep5, hits give low values",1.03
same,normalized growth,"S. cerevisiae deletion strains, locus YMR263W, strain SAP30, hits give low values",0.993
same,normalized growth,"S. cerevisiae deletion strains, locus YMR307W, strain GAS1, hits give low values",0.947
same,normalized growth,"S. cerevisiae deletion strains, locus YNL067W, strain RPL9B, hits give low values",0.997
same,normalized growth,"S. cerevisiae deletion strains, locus YNL071W, strain lat1, hits give low values",1.02
same,normalized growth,"S. cerevisiae deletion strains, locus YNL128W, strain TEP1, hits give low values",1.01
same,normalized growth,"S. cerevisiae deletion strains, locus YNL153C, strain GIM3, hits give low values",0.991
same,normalized growth,"S. cerevisiae deletion strains, locus YNL183C, strain NPR1, hits give low values",0.963
same,normalized growth,"S. cerevisiae deletion strains, locus YNL209W, strain ssb2, hits give low values",1.05
same,normalized growth,"S. cerevisiae deletion strains, locus YNL233W, strain BNI4, hits give low values",0.993
same,normalized growth,"S. cerevisiae deletion strains, locus YNL248C, strain rpa49, hits give low values",1.02
same,normalized growth,"S. cerevisiae deletion strains, locus YNL250W, strain rad50, hits give low values",1.01
same,normalized growth,"S. cerevisiae deletion strains, locus YNL271C, strain bni1, hits give low values",1.01
same,normalized growth,"S. cerevisiae deletion strains, locus YNL298W, strain CLA4, hits give low values",0.998
same,normalized growth,"S. cerevisiae deletion strains, locus YNL307C, strain MCK1, hits give low values",0.901 (active)
same,normalized growth,"S. cerevisiae deletion strains, locus YNL322C, strain KRE1 (second series), hits give low values",1.02
same,normalized growth,"S. cerevisiae deletion strains, locus YNL322C, strain KRE1, hits give low values",1.01
same,normalized growth,"S. cerevisiae deletion strains, locus YNR049C, strain mso1, hits give low values",1.02
same,normalized growth,"S. cerevisiae deletion strains, locus YNR052C, strain pop2, hits give low values",1.01
same,normalized growth,"S. cerevisiae deletion strains, locus YOL006C, strain TOP1, hits give low values",0.895
same,normalized growth,"S. cerevisiae deletion strains, locus YOL012C, strain htz1",1.55
same,normalized growth,"S. cerevisiae deletion strains, locus YOL147C, strain pex11, hits give low values",1.02
same,normalized growth,"S. cerevisiae deletion strains, locus YOR001W, strain rrp6, hits give low values",1.01
same,normalized growth,"S. cerevisiae deletion strains, locus YOR061W, strain CKA2, hits give low values",1.01
same,normalized growth,"S. cerevisiae deletion strains, locus YOR069W, strain VPS5, hits give low values",1
same,normalized growth,"S. cerevisiae deletion strains, locus YOR070C, strain gyp1, hits give low values",1.02
same,normalized growth,"S. cerevisiae deletion strains, locus YOR080W, strain dia2, hits give low values",1.03
same,normalized growth,"S. cerevisiae deletion strains, locus YOR083W, strain WHI5, hits give low values",1.04
same,normalized growth,"S. cerevisiae deletion strains, locus YOR106W, strain vam3, hits give low values",1.05
same,normalized growth,"S. cerevisiae deletion strains, locus YOR136W, strain idh2, hits give low values",1.02
same,normalized growth,"S. cerevisiae deletion strains, locus YOR144C, strain elg1, hits give low values",1.01
same,normalized growth,"S. cerevisiae deletion strains, locus YOR184W, strain ser1, hits give low values",0.983
same,normalized growth,"S. cerevisiae deletion strains, locus YOR231W, strain MKK1, hits give low values",1.01
same,normalized growth,"S. cerevisiae deletion strains, locus YOR265W, strain rbl2, hits give low values",1.05
same,normalized growth,"S. cerevisiae deletion strains, locus YOR270C, strain vph1, hits give low values",1.05
same,normalized growth,"S. cerevisiae deletion strains, locus YOR290C, strain snf2, hits give low values",1.06
same,normalized growth,"S. cerevisiae deletion strains, locus YOR316C, strain cot1, hits give low values",1.01
same,normalized growth,"S. cerevisiae deletion strains, locus YPL051W, strain arl3, hits give low values",1.04
same,normalized growth,"S. cerevisiae deletion strains, locus YPL055C, strain LGE1, hits give low values",1
same,normalized growth,"S. cerevisiae deletion strains, locus YPL078C, strain atp4, hits give low values",1.04
same,normalized growth,"S. cerevisiae deletion strains, locus YPL106C, strain sse1, hits give low values",1.04
same,normalized growth,"S. cerevisiae deletion strains, locus YPL240C, strain hsp82, hits give low values",1.03
same,normalized growth,"S. cerevisiae deletion strains, locus YPL241C, strain CIN2, hits give low values",0.996
same,normalized growth,"S. cerevisiae deletion strains, locus YPL256C, strain CLN2, hits give low values",1.02
same,normalized growth,"S. cerevisiae deletion strains, locus YPR119W, strain clb2, hits give low values",1.01
same,normalized growth,"S. cerevisiae deletion strains, locus YPR141C, strain kar3, hits give low values",1.01
same,normalized growth,"S. cerevisiae deletion strains, locus YPR163C, strain tif3, hits give low values",1.01
same,normalized growth,"S. cerevisiae deletion strains, locus YPR167C, strain met16, hits give low values",1
same,normalized growth,"S. cerevisiae deletion strains, strain wtn01, hits give low values",1.01
same,normalized growth,"S. cerevisiae strains, strain wild type, hits give low values",1.01
